Potency and affinity values are given separately. Inconclusive results are not listed. Calls of active or inactive are those of the source.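 How the source made its calls: active means fitted half-maximal concentration no higher than twice the top tested dose, in every repeat run; inconclusive means repeat runs disagree, poor fit, or flat partial inhibition; inactive means the rest.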
molecular target: Endoplasmic reticulum aminopeptidase 1 (Homo sapiens) (UniProt Q9NZ08); experiment: ERAP1 aminopeptidase inhibitors, dose response, biochemical, cherry-pick, set 2, plate reader (AID 743314); details: Recombinant ERAP1, Leu-AMC fluorescence, 60 min; series mostly up to 11 µM
Sequence (Q9NZ08 whole entry, looked up): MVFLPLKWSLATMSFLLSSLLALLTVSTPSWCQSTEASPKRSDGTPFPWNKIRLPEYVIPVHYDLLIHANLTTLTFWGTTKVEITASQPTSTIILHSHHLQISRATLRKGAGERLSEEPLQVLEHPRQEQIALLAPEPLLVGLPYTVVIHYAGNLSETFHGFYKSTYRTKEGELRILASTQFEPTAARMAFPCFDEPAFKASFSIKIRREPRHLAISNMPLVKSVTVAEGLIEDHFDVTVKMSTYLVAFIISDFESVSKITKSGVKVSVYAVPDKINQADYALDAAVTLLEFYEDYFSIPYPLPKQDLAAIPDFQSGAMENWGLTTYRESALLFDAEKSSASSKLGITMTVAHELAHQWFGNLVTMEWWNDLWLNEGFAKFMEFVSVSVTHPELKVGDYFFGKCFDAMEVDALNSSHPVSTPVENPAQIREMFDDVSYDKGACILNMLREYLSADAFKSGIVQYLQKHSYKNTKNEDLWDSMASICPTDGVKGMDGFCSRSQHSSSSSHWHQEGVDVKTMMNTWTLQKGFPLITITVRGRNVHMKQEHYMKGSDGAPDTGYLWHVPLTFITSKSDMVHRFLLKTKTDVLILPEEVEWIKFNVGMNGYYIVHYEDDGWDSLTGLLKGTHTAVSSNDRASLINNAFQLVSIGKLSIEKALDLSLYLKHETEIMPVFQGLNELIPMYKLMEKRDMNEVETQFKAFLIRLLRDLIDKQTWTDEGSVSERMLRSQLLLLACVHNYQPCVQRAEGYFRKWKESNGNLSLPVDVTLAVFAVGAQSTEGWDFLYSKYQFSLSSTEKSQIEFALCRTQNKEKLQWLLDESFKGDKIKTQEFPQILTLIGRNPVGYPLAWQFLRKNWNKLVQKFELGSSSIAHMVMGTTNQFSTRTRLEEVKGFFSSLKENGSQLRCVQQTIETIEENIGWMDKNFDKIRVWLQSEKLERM

outcome, inactive:
N#Cc1c(N)n(CCNC(=O)c2ccccc2)c2nc3ccccc3nc12
CCCC(=O)Nc1ccc2c(c1)OC[C@@H](C)N(CC1CCOCC1)C[C@H](C)[C@@H](OC)CN(C)C2=O
COCCN(C(=O)COC(=O)CNC(=O)c1cccs1)c1c(N)n(Cc2ccccc2)c(=O)[nH]c1=O
CCCC#Cc1ccc(CC[C@H]2O[C@H]3CC[C@H](CO)O[C@H]3C[C@@H]2NC(=O)CN2CCOCC2)cc1
CNc1cncc(-c2cccc(C(=O)N(C)C)c2)n1
COc1ccc2c3c([nH]c2c1)[C@H](CO)NCC31CN(Cc2cc(F)ccc2F)C1
COc1ccccc1CN1CC[C@@H]2[C@H](CO)Nc3ccc(-c4cccc(C(=O)N(C)C)c4)cc3[C@@H]21
C[C@H](CO)N1C[C@H](C)[C@H](CN(C)C(=O)Nc2ccc(F)cc2)Oc2ccc(NC(=O)CCN3CCOCC3)cc2C1=O
C[C@H](CO)N1C[C@H](C)[C@H](CN(C)C)Oc2c(NC(=O)Nc3ccc(C(F)(F)F)cc3)cccc2C1=O
C[C@H]1CCCCO[C@H](CN(C)C)[C@@H](C)CN([C@@H](C)CO)C(=O)c2cc(NS(=O)(=O)c3ccc(Cl)cc3)ccc2O1
C[C@H](CO)N1C[C@H](C)[C@H](CN(C)CC2CCCCC2)Oc2ncc(-c3ccc(F)cc3)cc2C1=O
COc1ccc2c3c(n(C)c2c1)[C@@H](CO)N(C)CC31CN(C(=O)c2cccnc2)C1
CN1CCN(S(=O)(=O)c2cccc(C(=O)N(C)CC(=O)Nc3ccc(F)c(F)c3F)c2)CC1

From PubChem BioAssay AID743314 (Broad Institute, 2014)
